Screens as filed in PubChem.
In the library only some 3.7% were active in any assay of this set; here they are far more common.
Wnt bcat act: Wnt/beta-catenin pathway activation | Wnt/beta-catenin reporter cell assay, activator, plate reader | activation, % at 9.35 µM | 300,000 tested, 1.2% active | AID 743398; in the data active = activation above about 30%, passing the limit was not always enough; inconclusive = no clear call, values can overlap the other calls
MITF act: activators of MITF-driven TRPM1 promoter activity in SK-MEL-5 cells; SK-MEL-5 TRPM1-promoter luciferase, 24 h; % of positive control, neutral wells = 0; 300,000 tested, 0.75% active; activation, % at 12.5 µM; AID 588334;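 active = mean activation of at least 80% with every replicate also reaching 80%; inconclusive = mean reaches 80% but some replicate falls short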
esBAF inh: SWI/SNF esBAF complex inhibition. mouse ES cells, Bmi1-luciferase knock-in reporter, 24 h; 100% = twice the neutral-well signal. reporter increase, % at 12.5 µM. 350,000 tested, 2% active. AID 602393; in the data active = activation above about 40%; inconclusive = no clear call, values can overlap the other calls;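 note: a rise in the Bmi1 reporter signal indicates esBAF inhibition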
AF4-AF9 inh: blocks AF4 peptide binding to human AF9; P42568; AlphaScreen, biotin-AF4 peptide binding to FLAG-AF9; inhibition, % at 10 µM; 350,000 tested, 0.47% active;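 active = every replicate reaching a set inhibition limit, whatever the replicate mean, cut at about 25% in these data; inconclusive = mean inhibition reaches that limit but some replicates miss it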
Target sequence (P42568 whole entry, looked up): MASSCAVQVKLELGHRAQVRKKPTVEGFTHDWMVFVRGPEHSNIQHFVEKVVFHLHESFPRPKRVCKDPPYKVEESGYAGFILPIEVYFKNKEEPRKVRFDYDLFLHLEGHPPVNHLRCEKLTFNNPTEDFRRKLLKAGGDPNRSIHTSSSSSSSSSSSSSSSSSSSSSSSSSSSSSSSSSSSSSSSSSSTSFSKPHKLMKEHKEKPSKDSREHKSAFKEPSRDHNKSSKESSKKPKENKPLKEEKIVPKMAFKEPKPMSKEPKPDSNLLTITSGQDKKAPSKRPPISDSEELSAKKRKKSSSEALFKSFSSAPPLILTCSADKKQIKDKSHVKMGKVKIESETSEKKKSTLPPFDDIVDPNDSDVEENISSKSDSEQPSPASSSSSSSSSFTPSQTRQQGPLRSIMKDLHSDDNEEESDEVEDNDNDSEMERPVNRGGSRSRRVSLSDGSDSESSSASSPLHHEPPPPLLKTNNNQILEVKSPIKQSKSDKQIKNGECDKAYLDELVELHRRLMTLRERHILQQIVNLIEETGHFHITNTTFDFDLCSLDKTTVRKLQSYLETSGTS
Ecoli rRNA inh: inhibitors of bacterial rRNA selective over humanized ribosomes; E. coli WT GFP vs humanized-ribosome RFP mutants, fluorescence, 24 h; hits give low values; DMSO median 0, no signal -100; GFP signal change (wild-type ribosome), % (no concentration beside the values); 350,000 tested, 1.6% active;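 active = significant combined selectivity score with lowered wild-type GFP, culture density cut under 30%, mutant RFP and density less affected; inactive = any of these conditions unmet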
Ring1 derepress: esBAF inhibition confirmed by Ring1 de-repression | shares compounds with esBAF inh | 550 tested, under 10 active | mouse ESC E14, Ring1 mRNA RT-qPCR fold change | fold change at 33 µM | AID 743176;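 active = Ring1 gene expression raised more than 2-fold over untreated cells in both replicates at either tested dose; inconclusive = only one replicate above 2-fold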;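 note: Ring1 transcript normalised to actin housekeeping signal by TaqMan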
Fgf4 repress: esBAF inhibition confirmed by Fgf4 repression; shares compounds with esBAF inh; mouse ESC E14, Fgf4 mRNA qPCR fold change; hits give low values; Fgf4 expression fold change at 33 µM; 550 tested, 4% active; AID 743177;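 active = Fgf4 expression under 0.8 fold of control in both repeat measurements at one or both tested doses; inconclusive = under 0.8 fold in just a single repeat measurement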;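 note: Fgf4 transcript normalised to actin in duplex TaqMan qPCR; cells exposed to compound for 24 h before lysis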
Bmi1 derepress: de-represses Bmi1 in mouse ESCs, confirming esBAF inhibition; shares compounds with esBAF inh; mouse ESE14 ES cells, Bmi1 mRNA qPCR fold; hits give high values; fold change at 33 µM; 550 tested, under 10 active; AID 743180;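 active = Bmi1 expression fold change above 6 at either tested concentration, seen in replicate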;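 note: higher fold means more Bmi1 de-repression and stronger esBAF inhibition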
A549 cytotox: A549 cell cytotoxicity. shares compounds with esBAF inh. plate reader. cell viability change % (negative = cytotoxic), % at 25 µM, hits read low. 550 tested, under 10 active. AID 743188; call rule not given here
HepG2 tox SP: kills or reduces viability of HepG2 cells | shares compounds with esBAF inh | HepG2 cytotoxicity, plate reader; hits give low values | activity change, negative = inhibition, % at 25 µM | 550 tested, 4% active; in the data active = activity change below about -50%
HEK293 cytotox SP: kills or reduces viability of HEK293 cells | 550 tested, 3% active | shares compounds with esBAF inh | activity change, negative = inhibition, % at 25 µM, hits read low | HEK293 cytotoxicity, plate reader | AID 743190; in the data active = activity change below about -38%, passing the limit was not always enough
Of the large screens only hits and unclear results are named; the others gave an inactive call (follow-up assays come after a bar, where shown).

C[C@H](CO)N1C[C@H](C)[C@H](CN(C)C)Oc2ncc(C#CC3(O)CCCC3)cc2C1=O	none (no result: Wnt bcat act, MITF act)
COC(=O)c1ccc2[nH]c(C3(O)CCCCC3)c(C)c2c1	Wnt bcat act inconclusive, MITF act 83, esBAF inh 72 | Ring1 derepress inactive | Fgf4 repress inactive | Bmi1 derepress inactive | A549 cytotox inactive | HepG2 tox SP -56 | HEK293 cytotox SP inactive
O=C(CCc1nnc(C2(c3ccc(Cl)cc3)CCC2)o1)N1CCCC1	esBAF inh 65.1 | Ring1 derepress inactive | Fgf4 repress inactive | Bmi1 derepress inactive | A549 cytotox inactive | HepG2 tox SP inactive | HEK293 cytotox SP inactive
C=CCNc1oc(-c2ccc(OC)cc2)nc1C#N	esBAF inh 79 (no result: Wnt bcat act, AF4-AF9 inh, Ecoli rRNA inh) | Ring1 derepress inactive | Fgf4 repress inactive | Bmi1 derepress inactive | A549 cytotox inactive | HepG2 tox SP inactive | HEK293 cytotox SP inactive
Cc1ccccc1S(=O)(=O)NCC[C@H]1CC[C@@H](NC(=O)C2CCCCC2)[C@@H](CO)O1	none (no result: Wnt bcat act, MITF act)
CNC(=O)c1ccc(-c2ccccc2)s1	esBAF inh 58 (no result: AF4-AF9 inh, Ecoli rRNA inh) | Ring1 derepress inactive | Fgf4 repress inconclusive | Bmi1 derepress inactive | A549 cytotox inactive | HepG2 tox SP inactive | HEK293 cytotox SP inactive
NC(=O)c1ccc(CSc2nc3ccccc3s2)cc1	esBAF inh 54 | Ring1 derepress inactive | Fgf4 repress inactive | Bmi1 derepress inactive | A549 cytotox inactive | HepG2 tox SP inactive | HEK293 cytotox SP inactive
COC(=O)CN1C(=O)[C@@H]2[C@H](C1=O)[C@@H]1CC(C(=O)OC)=C[C@@H](C(=O)OC)[C@@H]3C1=C(C(=O)[C@@]3(C)NC(=O)c1ccccc1)[C@@H]2C	none
c1ccc2nc3c(ccc4ccccc43)cc2c1	esBAF inh 70 | Ring1 derepress inactive | Fgf4 repress inactive | Bmi1 derepress inactive | A549 cytotox inactive | HepG2 tox SP inactive | HEK293 cytotox SP inactive
COc1cccc(/C=C/C(=O)N2CCN(c3ccccn3)CC2)c1	none
CN(C(=O)COC(=O)CNC(=O)c1ccccc1Cl)c1ccccc1	none
CC(=O)Oc1ccc(-c2cc3ccccc3oc2=O)cc1	esBAF inh 68.5 (no result: MITF act) | Ring1 derepress inactive | Fgf4 repress inconclusive | Bmi1 derepress inactive | A549 cytotox inactive | HepG2 tox SP inactive | HEK293 cytotox SP inactive
COc1cccc(/C=N/n2c(N)nc3ccccc32)c1OC	MITF act 90, esBAF inh 73 (no result: AF4-AF9 inh, Ecoli rRNA inh) | Ring1 derepress inactive | Fgf4 repress inactive | Bmi1 derepress inactive | A549 cytotox inactive | HepG2 tox SP inactive | HEK293 cytotox SP inactive
NC(=O)c1sc2nc(-c3cccs3)ccc2c1N	esBAF inh 59 | Ring1 derepress inactive | Fgf4 repress inactive | Bmi1 derepress inactive | A549 cytotox inactive | HepG2 tox SP inactive | HEK293 cytotox SP inactive
COc1cc(CNc2ccc(N3CCN(C(C)=O)CC3)cc2)ccc1OCc1ccc(F)cc1	esBAF inh 57.9, Ecoli rRNA inh -27.4 | Ring1 derepress 2.17 | Fgf4 repress inactive | Bmi1 derepress inactive | A549 cytotox inactive | HepG2 tox SP inactive | HEK293 cytotox SP inactive
COc1ccc2c3c(n(C)c2c1)[C@@H](CO)N(CC1CC1)CC31CN(C(=O)CN2CCOCC2)C1	none (no result: Wnt bcat act, MITF act, esBAF inh)
Cc1ccc(NC(=O)CC2S/C(=N/N=C/c3c[nH]c4ccccc34)NC2=O)cc1 (stereo not given)	none (no result: Wnt bcat act, AF4-AF9 inh, Ecoli rRNA inh)
C[C@@H]1CN([C@@H](C)CO)C(=O)Cc2cc(NC(=O)C3CC3)ccc2O[C@H]1CN(C)C(=O)Nc1ccc2c(c1)OCO2	none (no result: Wnt bcat act, MITF act)
COc1cccc(NC(=O)c2ccccc2Br)c1	esBAF inh 57 (no result: MITF act) | Ring1 derepress inactive | Fgf4 repress inactive | Bmi1 derepress inactive | A549 cytotox inactive | HepG2 tox SP inactive | HEK293 cytotox SP inactive
CC(=O)Nc1ccc(-c2ccccc2)s1	none (no result: Wnt bcat act, AF4-AF9 inh, Ecoli rRNA inh)
CCOc1ccc(CN(C)C(=O)c2ccc3c(c2)NC(=O)C(C)S3)cc1OC (stereo not given)	none (no result: Ecoli rRNA inh)
Cc1ccc(NC(=O)Nc2ccc(F)cc2)cc1Cl	esBAF inh 68 | Ring1 derepress inactive | Fgf4 repress inactive | Bmi1 derepress inactive | A549 cytotox inactive | HepG2 tox SP inactive | HEK293 cytotox SP inactive
COc1ccc(CNC(=O)Nc2cccc(C)c2)cc1	Wnt bcat act 35, esBAF inh 67 (no result: AF4-AF9 inh, Ecoli rRNA inh) | Ring1 derepress inactive | Fgf4 repress inactive | Bmi1 derepress inactive | A549 cytotox inactive | HepG2 tox SP inactive | HEK293 cytotox SP inactive
COc1ccc(-c2nc(CS(=O)CC(=O)N3CCN(C)CC3)c(C)o2)cc1 (stereo not given)	none
Cc1ccc2c(C)c(C(=O)N3CCN(Cc4ccccn4)CC3)oc2c1C	none (no result: esBAF inh)
CN(C)CCNC(=O)C1CCN(S(=O)(=O)c2ccc3ccccc3c2)CC1	none
CCOc1ccccc1NC(=O)N1CCC(c2nc3ccccc3[nH]2)CC1	none (no result: Wnt bcat act, AF4-AF9 inh, Ecoli rRNA inh)
CC1=CC(=O)CC2C1(C)CCC(C)C2(C)CCC(C)CC(=O)O (stereo not given)	none
Cc1ccccc1NC(=O)c1ccc2c(c1)N(C)CCS2	esBAF inh 80 (no result: MITF act) | Ring1 derepress inactive | Fgf4 repress inactive | Bmi1 derepress inactive | A549 cytotox inactive | HepG2 tox SP inactive | HEK293 cytotox SP inactive
C=CCNc1nc(C(=O)OCC(=O)c2ccccc2)cs1	esBAF inh 55
O=C1NCCC/C1=N/Nc1cc(F)ccc1F	esBAF inh 60 (no result: Ecoli rRNA inh) | Ring1 derepress inactive | Fgf4 repress inactive | Bmi1 derepress inactive | A549 cytotox inactive | HepG2 tox SP -55 | HEK293 cytotox SP inactive
Cc1ccc2c(CN(C)Cc3cccc(F)c3)cc(=O)oc2c1	MITF act 87.6, esBAF inh 90.3 | Ring1 derepress inactive | Fgf4 repress inconclusive | Bmi1 derepress inactive | A549 cytotox inactive | HepG2 tox SP inactive | HEK293 cytotox SP inactive
COCCNC(=O)C1CC(c2cccc(F)c2)=NO1 (stereo not given)	none
O=C(C[C@H]1CC[C@@H]2[C@H](COC[C@H](O)CN2Cc2ccccc2)O1)N[C@H]1CCN(Cc2ccccc2)C1	none (no result: Wnt bcat act, MITF act)
Cc1ccc(C)c(CN2C(=O)CSc3ccc(C(=O)NCC(C)CN4CCC(C)CC4)cc32)c1 (stereo not given)	none
COc1ccc(N2CCN(C(=S)NCc3ccc(C)cc3)CC2)cc1	none
